Where “and” joins values, the source holds several entries; their conditions need not be identical. Identical values can stand only once. Results filed as inconclusive are left out. Unmarked numbers belong to inactive results. Calls of active or inactive are those of the source. Calls come from the whole dose curve; as a rule, active = well fitted inhibition curve with a large enough effect; inconclusive = small, poorly fitted or top-dose-only effect; inactive = flat fitted curve, though single readings scatter.

For assay [1], the system named is TAB113. Briefly: qHTS profiling for inhibitors of Plasmodium falciparum proliferation (AID 504749). Note: potency is the fitted concentration of half-maximal effect. The note with it: P. falciparum in erythrocytes, SYBR Green DNA, 72 h; series mostly up to 28.7 µM. A digest of the protocol:
(§1)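 P. falciparum-infected erythrocytes (0.3% parasitemia, 2.5% hematocrit final) were exposed to compounds for 72 h at 37 C in 5% CO2, then lysed with SYBR Green buffer overnight at room temperature; parasite DNA fluorescence was normalized to artemisinin and DMSO controls.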

Assay [2] concerns TAB165. The description is as above. The note with it: P. falciparum in erythrocytes, SYBR Green DNA, 72 h; series mostly up to 28.7 µM. A digest of the protocol:
as §1

Assay [3] deals with CRL-7250. Nature of the assay: Cytotoxic Profiling of Annotated Libraries Using Quantitative High-Throughput Screening (AID 1296008). For max response: % is set by controls: 0 for no effect and ±100 for the full control effect. The note with it: Five cell lines viability, CellTiter-Glo ATP luminescence, 48-72 h; max response: stronger effect = lower value. A digest of the protocol: (§2)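 Compounds were pin-transferred onto cells and incubated 48 or 72 hr at 37 degree Celsius, 95% humidity. CellTiter-Glo was added, plates sat 10 min at room temperature, then ATP-coupled luminescence was imaged as the viability read-out.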

Assay [4] concerns HEK293. Described as above. The note with it: Five cell lines viability, CellTiter-Glo ATP luminescence, 48-72 h; max response: stronger effect = lower value. A digest of the protocol:
as §2

Assay [5] relates to HaCat. The assay is described as above. The note with it: Five cell lines viability, CellTiter-Glo ATP luminescence, 48-72 h; max response: stronger effect = lower value. A digest of the protocol:
as §2

Assay [6] deals with KB-3-1. The assay is described as above. The note with it: Five cell lines viability, CellTiter-Glo ATP luminescence, 48-72 h; max response: stronger effect = lower value. A digest of the protocol: as §2
The test system of assay [7] is NIH3T3. The assay is described as above. The note with it: Five cell lines viability, CellTiter-Glo ATP luminescence, 48-72 h; max response: stronger effect = lower value. A digest of the protocol: as §2
Assay [8] concerns HACAT. Nature of the assay: qHTS assay to identify novel small-molecules to repurpose for Merkel cell carcinoma treatment (AID 1296009). The note with it: MCC and control cell lines, CellTiter-Glo viability, 72 h; at 44.8 µM (top of the series) unless noted. A digest of the protocol:
(§3)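 Cells exposed to NPC (8-point) and MIPE (11-point) compound dilutions for 72 hr at 37 degree celsius; viability read by CellTiter-Glo luminescence, normalized to no-cell and DMSO in-plate controls.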

The subject of assay [9] is HEK293T. The assay is described as above. The note with it: MCC and control cell lines, CellTiter-Glo viability, 72 h; at 44.8 µM (top of the series) unless noted. A digest of the protocol: as §3
The subject of assay [10] is W2. Nature of the assay: qHTS profiling for inhibitors of Plasmodium falciparum proliferation (AID 504749). Note: potency is the fitted concentration of half-maximal effect. The note with it: P. falciparum in erythrocytes, SYBR Green DNA, 72 h; series mostly up to 28.7 µM. A digest of the protocol:
as §1
Note: nearly all actives have a fitted effect of over 60% in size.

As for `COc1cc(C)c(Cc2cnc(N)nc2N)cc1OC`, the Potency result in assay [1] and in assay [2] was “inactive” in each case. For the same compound, the results for the max response in assay [3], in [6] and in [7] were 0.178%, 7.84% and 0.338%, respectively. Moreover, the compound was called inactive in assay [4], in [5], in [8] and in assay [9].
For the compound `CC[C@@]1(c2ccccc2)NC(=O)N(C)C1=O`, the Potency entry in assay [1], in [2] and in assay [10] was “inactive” throughout. The max response in [3] is -4%; in assay [6], 31.6%; in [7] it was 1.13%. Further, the compound was classed as inactive in [4], in assay [5], in assay [8] and in assay [9].
Consider `O=C(O)Cc1sc(-c2ccccc2)nc1-c1ccc(Cl)cc1`, for which the max response in assay [3] was 3.43%; in assay [6], -1.67% and -19.6% and -27.8%; in assay [7], -0.692%. For the same compound, the compound was called inactive in assay [4], in assay [5], in assay [8] and in [9].
With `COC(=O)[C@H]1[C@H]2C[C@@H]3c4[nH]c5cc(OC)ccc5c4CCN3C[C@H]2C[C@@H](OC(=O)COc2ccc(OC)cc2)[C@@H]1OC`, the max response in [3] is -0.18%; in assay [6], 0.718%. Besides, the outcome in assay [4], in assay [5], in assay [7], in assay [8] and in assay [9] was inactive.
As for `C[C@@H](O)[C@H](N)C(=O)O`, the max response in [3] is -2.34%; in assay [6], 1.86%; in [7] it was -1.06%. The result in [4] and in assay [5] was inactive. The outcome in assay [8] and in assay [9] was “inactive [at 17.4 µM]” each time.
`CCC(=O)c1ccc(O)cc1`: the Potency result in assay [1], in [2] and in assay [10] was “inactive” in each case. The max response in assay [3] was 4.24%; in assay [6], 5.91%. Also, the compound was classed as inactive in assay [4], in assay [5], in assay [7], in [8] and in assay [9].
Regarding `C[C@H](NC(CCc1ccccc1)C(=O)O)C(=O)N1CCC[C@H]1C(=O)O` (stereo partly specified), the compound was classed as inactive in [3], in assay [5] and in assay [8]. Besides, the max response in [4] is 3.49%; in [6], -16.2%; in [7] it was 1.23%.
With `NC(CSCC(=O)O)C(=O)O` (stereo unspecified), the Potency result in assay [1], in assay [2] and in [10] was “inactive” throughout. Moreover, the call in assay [3], in assay [4], in [5], in assay [7], in assay [8] and in [9] was inactive. Moreover, in assay [6], the max response is -5.75%.
For the compound `NCCNCCNCCNCCN`, the Potency result in [1], in assay [2] and in assay [10] was “inactive” in each case. Moreover, the max response in assay [3] was 3.13%; in assay [6], -4.72%; in [7] it was -0.231%. Moreover, the compound was classed as inactive in assay [4] and in assay [5]. In addition, the outcome in assay [8] and in [9] was “inactive [at 9.27 µM]” in each case.
For `O=C1NS(=O)(=O)c2ccccc21`, the Potency result in assay [1], in [2] and in assay [10] was “inactive” each time. The max response in [3] is -9.05%; in assay [6], 20.6%; in [7], -6%. In addition, the result in assay [4], in assay [5], in assay [8] and in assay [9] was inactive.
As to `O=c1cc[nH]c(=O)[nH]1`, the Potency result in assay [1], in assay [2] and in assay [10] was “inactive” throughout. In addition, the result in assay [3], in assay [4], in assay [7] and in assay [9] was inactive. In addition, the max response was -1.66% in [5] and 20.9% in assay [6].
As to `CC1CC(OC(=O)C(O)c2ccccc2)CC(C)(C)N1C` (stereo unspecified), the max response in assay [3] was -13.8%; in assay [5] it was 1.05%; in assay [6] it was 1.03% and 0.565%. For the same compound, the compound was classed as inactive in [4], in [7] and in assay [9].
In the case of `O=C(O)c1ccccn1`, the Potency entry in assay [1], in assay [2] and in [10] was “inactive” throughout. Moreover, the max response in assay [3] is -6.73%; in assay [6], -2.2%. Also, the call in assay [4], in assay [5], in assay [7], in assay [8] and in assay [9] was inactive.
`O=c1cc(CO)occ1O`: the Potency result in [1], in [2] and in assay [10] was “inactive” throughout. Further, the max response in [3] is -3.51%; in assay [5], 2.79%; in assay [6], 1.74% and -12.5%; in [7], -2.71%. Further, the result in assay [4] and in assay [9] was inactive.
Regarding `O=S(=O)(O)c1cc(I)c(O)c2ncccc12`, the Potency result in assay [1], in assay [2] and in assay [10] was “inactive” throughout. In addition, the max response in assay [3] is 1.34%; in [6], -3.56%; in assay [7], -0.492%. Further, the outcome in assay [4], in [5], in assay [8] and in assay [9] was inactive.
With `CCCCC/C(C=O)=C\c1ccccc1`, the max response is -6.23% in assay [3], 1.14% in assay [5] and -6.5% in [6]. For the same compound, the compound was classed as inactive in assay [4], in assay [7] and in assay [9].
On to `CCCOC(=O)c1ccccc1`, for which the Potency result in assay [1], in assay [2] and in assay [10] was “inactive” throughout. The max response was -5.05% in assay [3], -10.8% in assay [6] and 2.42% in assay [7]. Besides, the result in [4], in [5], in assay [8] and in [9] was inactive.
In the case of `CC(C)(C)C(=O)NCCCC(=O)O`, the Potency entry in assay [1], in [2] and in [10] was “inactive” throughout. In addition, the max response is -4.98% in [3], 4.53% in assay [5] and -0.595% in assay [6]. Also, the result in assay [4], in assay [7] and in assay [9] was inactive.
As for `CCCCCCCCCCCCOS(=O)(=O)O`, the Potency entry in assay [1], in assay [2] and in [10] was “inactive” throughout. Also, the compound was classed as inactive in [3], in [4], in [5], in assay [7], in [8] and in [9]. The max response in assay [6] was 16.2%.
Regarding `CCCCCCCCCCCCCCCC(=O)NCCO`, the Potency entry in assay [1], in assay [2] and in [10] was “inactive” throughout. Besides, the outcome in assay [3], in [4] and in assay [9] was inactive. The max response in assay [5] was -5.78%; in [6], -1.52%; in assay [7], 2.39%.
With `Oc1ccc(C(O)CNCCCCCCNCC(O)c2ccc(O)c(O)c2)cc1O` (stereo unspecified), the Potency in assay [2] was 11.2 µM (active); in assay [10] it was 16.9 µM (active). Besides, the max response in assay [3] was -1.96%; in [6], 1.48%; in assay [7], 0.438%. In addition, the outcome in assay [4], in assay [5], in [8] and in [9] was inactive.
Turning to `O=C(O)c1ccccc1-c1ccc(C(F)(F)F)cc1`, the Potency entry in assay [1], in assay [2] and in assay [10] was “inactive” in each case. Further, the call in [3], in assay [4], in assay [5], in assay [8] and in [9] was inactive. Also, the max response in assay [6] was -5.64%; in [7], -3.57%.
`COc1cc(C(=O)N2CCOCC2)cc(OC)c1OC`: the Potency entry in assay [1], in [2] and in assay [10] was “inactive” throughout. For the same compound, the max response is 0.938% in assay [3]; 1.96% in assay [4]; 4.09% and 1.86% in [6]. In addition, the result in assay [5], in assay [7] and in [8] was inactive.
As to `CC(=O)Nc1ccc(/C=N/NC(N)=S)cc1`, the Potency result in assay [1], in assay [2] and in assay [10] was “inactive” throughout. The compound was called inactive in assay [3], in assay [5] and in [8]. Besides, the max response is 0.104% in [4]; -10.7% and 2.19% in assay [6]; -3.1% in assay [7].
As to `CCCCC(CC)COC(=O)c1ccccc1O` (stereo unspecified), the Potency entry in [1], in assay [2] and in assay [10] was “inactive” in each case. Besides, the max response in assay [3] was -6.25%; in assay [6], -6.97%. Moreover, the outcome in assay [4], in [5], in assay [7], in assay [8] and in [9] was inactive.
`[O-][n+]1cccc(CO)c1`: the Potency entry in assay [1], in assay [2] and in assay [10] was “inactive” each time. In addition, the max response in assay [3] was -1.91%; in assay [6], 4.61%. For the same compound, the compound was called inactive in assay [4], in assay [5], in assay [7], in assay [8] and in assay [9].
